From PubChem
A selection: hits, their analogues and other compounds. The true share with any hit is near 2.6%.
GLP-1R agonist: GLP-1 receptor (human) agonism. HEK293 GLP-1R CRE-luciferase, luminescence, 4-6 h; cells express a hypersensitive GLP-1R form. Potency, µM (highest dose often 45.6 µM), without a hit: at the top dose activation, actives largely listed as activators. 380,000 compounds, 0.007% hits. AID 624172; further: % of control where 0% means no effect
Target sequence (P43220 whole entry, looked up): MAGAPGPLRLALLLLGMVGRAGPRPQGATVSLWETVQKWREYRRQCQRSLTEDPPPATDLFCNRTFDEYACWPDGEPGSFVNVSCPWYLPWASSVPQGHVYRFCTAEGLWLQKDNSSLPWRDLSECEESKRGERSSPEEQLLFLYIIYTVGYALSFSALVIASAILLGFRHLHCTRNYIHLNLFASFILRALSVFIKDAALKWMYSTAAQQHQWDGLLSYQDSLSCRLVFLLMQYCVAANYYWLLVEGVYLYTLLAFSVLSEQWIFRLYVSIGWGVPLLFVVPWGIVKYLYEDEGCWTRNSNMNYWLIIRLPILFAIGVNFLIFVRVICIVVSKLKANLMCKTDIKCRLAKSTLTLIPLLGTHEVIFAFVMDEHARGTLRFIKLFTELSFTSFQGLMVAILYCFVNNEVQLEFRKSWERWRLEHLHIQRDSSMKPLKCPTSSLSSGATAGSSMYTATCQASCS
GLP1R cytotox: cytotoxicity counter-screen for GLP-1 receptor inverse agonists; AID 624418; 410,000 compounds, 0.13% hits; Potency, µM (doses to about 38.3 µM), without a hit: top-dose activity change, negative = inhibition, hits mostly inhibitors; HEK293 cAMP-luciferase reporter cells, luminescence, 24 h;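 further: loss of luciferase light is scored as toxicity; on the % scale 0 is the no-effect control and ±100 the full control effect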
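1536-well qHTS counterscreen of the MLSMR; 200 cells/uL, 12 h pre-incubation, 23 nL cpd, 24 h at 37 deg C 5% CO2, luciferase detection reagent, 12 min RT, luminescence. Inhibition = undesired.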
BRCA1 expr act: activators of BRCA1 expression; 380,000 compounds, 1.1% hits; Potency, µM (titrated, usually from 46.1 µM), without a hit: at the top dose activation, most hits filed as activators; MCF7-BRCA1-FFLuc reporter, luminescence, 48 h; response scale: scaled: vehicle 0%, 10 µM genistein 100%; further: nearly all actives have a fitted effect of over 80% in size
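First, MCF7-BRCA1-FFLuc cells (2000/well) attach for 2 h; next, compounds are pin-added and incubated 48 h at 37 °C; finally, luciferase reagent is added and luminescence read after 15 min.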
GLP1R inv ag: acts as inverse agonist at human GLP-1 receptor | HEK293 GLP-1R CRE-luciferase, luminescence, 24 h; GLP-1R form is constitutively active | AID 624417 | 410,000 compounds, 1.6% hits | Potency, µM (top dose mostly 38.3 µM), inactives show top-dose activity change, negative = inhibition, actives largely listed as inhibitors; further: on the % scale 0 is the no-effect control and ±100 the full control effect; nearly all actives have a fitted effect of over 55% in size
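Constitutively active GLP-1R drives a cAMP-responsive luciferase in stably transfected HEK293 cells; test compounds are added after overnight (12 h) attachment and left 24 hr, and signal loss in luminescence marks inhibition.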
Starred values were filed as active, the others as inactive; ? = inconclusive; . = not tested or not shown. The call rests on the fitted dose curve; in most records, active means well fitted curve in the direction sought with a large enough effect; inconclusive means small, poorly fitted or top-dose-only effect, or another doubt; inactive means no such curve, though single readings can be large; an effect the other way counts as inactive or inconclusive. Potency means the concentration at half of the fitted maximal effect.

SMILES	GLP-1R agonist	GLP1R cytotox	BRCA1 expr act	GLP1R inv ag
O=C(CCc1ccccc1)n1nc(-c2ccco2)nc1SCc1ccccc1	-2%	3%	10µM*	1%
COc1ccc(C(=O)CSC(=S)N2CCCCC2)cc1	-8%	2%	3.2µM*	-18%
Cc1csc2c(N3CCCCC3)ncnc12	?	-6%	11µM*	34%
O=C(CSc1ccccc1)NC1CCCCCCC1	4%	0%	10µM*	?
Cc1ccc(Nc2c3c(nc4nncn24)CCC3)cc1C	.	-3%	.	3%
COc1ccc(CCNC(=O)c2ccccc2Cl)cc1OC	4%	-10%	10%	25%
CCc1cc2ccccc2nc1SCC(=O)NC1CCCC1	18%	11%	-35%	10µM*
Cc1ccc(Cl)cc1Nc1nc2ccccc2c2nncn12	.	4%	.	16%
CN(CC(=O)N1CCc2[nH]c3ccc(F)cc3c2C1)CC1OCCO1	-6%	0%	12%	-8%
CCOc1ccc(N(C)S(=O)(=O)c2ccc(C)c(C(=O)NCCc3ccc(OC)cc3)c2)cc1	-2%	-5%	-34%	10µM*
c1ccc(Oc2cc(-c3ccccc3)ncn2)cc1	4%	-18%	11µM*	0%
Cc1ccc(CSc2nnc(-c3ccccn3)n2C)cc1	2%	1%	?	2%
Brc1csc(/C=N/Nc2nc3ccccc3s2)c1	-7%	5%	-65%	?
CCOc1ccc(NC(=O)C2CCCN(S(=O)(=O)c3ccc(Br)s3)C2)cc1 (centres undefined)	.	1%	.	-9%
CC(CNC(=O)c1ccc2nc(Cc3ccccc3)oc2c1)c1ccccc1 (centres undefined)	.	-13%	.	11µM*
C=C(C)CNC(=S)Nc1nc2c(cc1C(=O)OCC)CCCC2	8%	-12%	7.1µM*	23%
Cc1ccccc1Cn1c(=O)c2c(nc3n2CCCN3Cc2ccccc2)n(C)c1=O	6%	15%	-39%	3.2µM*
CCc1ccc(NC(=O)Cn2ncc3c(C)n(Cc4cccc(Cl)c4)c(C)c3c2=O)cc1	.	-5%	.	1%
Cc1ccccc1N1CCN(C(=O)C2CCCCC2)CC1	6%	20%	-17%	?
CC(=O)c1sc(NC(=O)c2ccccc2)nc1-c1ccccc1	6%	-11%	2.8µM*	?
Cc1occc1C(=O)NC1CCCCCCC1	5%	5%	14µM*	?
OC(CNCc1ccncc1)c1ccccc1 (centres undefined)	-2%	-6%	3%	6%
CCCCC[C@H](C)N1C[C@@H](COCc2ccccc2)Oc2cc(N3CC[C@@H](O)C3)ccc2S1(=O)=O	-3%	?	-27%	10µM*
COCCNC(=S)N/N=C(\C)c1cccc(OC)c1	6%	?	-19%	4µM*
CC(C)(C)C1CCC(=O)N(CCOc2ccccc2)CC1 (centres undefined)	?	-18%	13µM*	-27%
SMILES	GLP-1R agonist	GLP1R cytotox	BRCA1 expr act	GLP1R inv ag
Cc1c(C(=O)NCCSCc2cccc(C(F)(F)F)c2)cnn1-c1ccc(Cl)cc1	15%	-4%	-17%	5µM*
Cc1ccc2nc(-c3ccc(NC(=O)Cc4cccs4)cc3)[nH]c2c1	5%	?	21%	-28%
COc1c(C(O)CC(C)C)ccc2c1C(=O)OCc1cc(C)cc(O)c1O2 (centres undefined)	-5%	-1%	-36%	11µM*
CCOC(=O)c1ccc(NC(=S)Nc2ccc(C)cc2)cc1	4%	2%	13µM*	-10%
CN(C)c1c2ccccc2nc2c(F)c(F)c(F)c(F)c12	18%	290%	-69%	?
Cc1cn2c(=O)c(C(=O)N3CCN(c4ccccc4F)CC3)cnc2s1	6%	-4%	-6%	18%
CN(CCc1cnn(C)c1)C(=O)CCc1nnc(CCCc2ccccc2)o1	2%	3%	40%	25%
CCOc1ccccc1NC(=O)N1CCc2c(sc3c2CCCC3)C1c1ccccc1 (centres undefined)	.	9%	.	?
Cc1ccc(CSc2ccc(-c3ccco3)nn2)cc1	3%	-4%	3.5µM*	-25%
COC(=O)c1c(-c2ccncc2)csc1NC(=O)c1ccoc1C	?	0%	4.5µM*	95%
Cc1cc(-n2c(C)cc(C(=O)CSc3ccccn3)c2C)no1	19%	3%	4µM*	?
COc1ccccc1N1CCN(C(=O)CSc2nc3ccccc3nc2Cc2ccccc2)CC1	2%	-15%	-52%	11µM*
Cc1ccc(NC(=O)c2cn3c4c(ccc(Cl)c4c2=O)OC(C)C3)c(C)c1 (centres undefined)	.	-4%	.	10%
COc1ccc(-c2coc3c(C(=O)NCc4ccco4)cccc23)c(C)c1	-2%	-7%	-25%	4.5µM*
N[C@@H](C(=O)N[C@@H]1C(=O)N2C(C(=O)O)=C(CSc3cn[nH]n3)CS[C@H]12)c1ccc(O)cc1	0%	.	.	.
COc1ccc2oc(=N)c(C(=O)Nc3ccccc3)cc2c1	1%	4%	50%	14%
COc1ccc(-c2nnc(SCC(=O)N3CCOCC3)o2)cc1	-3%	3%	?	-12%
CCC(=O)c1ccc(OCC(O)Cn2nnc3ccccc32)cc1 (centres undefined)	7%	7%	10µM*	15%
CC(/C=C/c1ccccc1)=N\NC(N)=S	2%	?	62%	2.5µM*
CC(C)c1ccc(Nc2nc3c(S(=O)(=O)c4ccc(Br)cc4)nnn3c3ccsc23)cc1	.	4%	.	8%
NC(=O)c1ccc(-c2ncc(-c3ccccc3)o2)cc1	-5%	5%	?	5.6µM*
CCc1ccc(NC(=O)C(=O)NCC(c2cccnc2)N2CCN(c3ccc(F)cc3)CC2)cc1 (centres undefined)	.	-4%	.	11%
Cn1nccc1C(=O)Nc1ccc2c(c1)OCO2	-3%	-1%	13µM*	8%
CC(=O)c1ccc(NC(=O)c2cc(C3CC3)nc3c2c(C)nn3-c2ccc(C)cc2)cc1	.	0%	.	-29%
CC1=CC(C)C(C[N+]2(C)CCCCC2)C(C)C1 (centres undefined)	2%	0%	3%	-2%
O=C(NCc1ccccc1Cl)c1cnc2sc(N3CCCCC3)nn2c1=O	.	-2%	.	4%
CC(C)Oc1ccc(CNC(=O)CCCn2c(=O)c3cccn3c3ccccc32)cc1	.	-16%	.	-9%
CCCN1C(=O)CC(c2ccc(OC)c(OC)c2)C1=O (centres undefined)	6%	2%	-1%	12%
CN(C)c1cccc(/C=C(\C#N)c2ccccc2)c1	4%	?	?	?
